According to PubChem BioAssay (EPA / NIEHS):
Values joined by “and” are separate entries in the source; they are usually repeats but may differ in a detail not shown here. Equal entries are not always repeated. Some compounds were tested as several samples or in several runs, with calls that do not always agree. Active and inactive are the calls of the source. Rule for the calls: active = hit-call score of the fitted dose curve at least 0.9, where 1 is the maximum; inactive = score below 0.9.

What was measured:
[1] = APR_HepG2_MitoMembPot_72hr: Apredica 72-hour HepG2 Assay for Mitochondrial Membrane Potential (AID 2282917); settings: imaging, actives raise or lower the signal
Method in brief: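 HepG2 cells exposed 72 h to compounds at 0.39–200 uM (0.5% v/v DMSO, duplicates); MitoTracker Red CMXRos 250 nM loaded 30 min before 3.7% formaldehyde fixation, imaged by HCS fluorescence. Bidirectional fit versus DMSO.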

[2] = APR_HepG2_MitoticArrest_72hr: Apredica 72-hour HepG2 Assay for Mitotic Arrest (AID 2282918); settings: high-content imaging, actives raise or lower the signal
Method in brief: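 HepG2, 72 hr exposure, 0.39–200 uM in duplicate, 0.5% v/v DMSO final. Formaldehyde-fixed, Triton-permeabilized, anti-phospho-histone H3/FITC plus Hoechst. ArrayScan imaging at 20x; curves fit bidirectionally against DMSO baseline.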

[3] = APR_HepG2_MicrotubuleCSK_72hr: Apredica 72-hour HepG2 Assay for Microtubule CSK Stabilty (AID 2282919); settings: HepG2 microtubule cytoskeleton, high-content imaging, actives raise or lower the signal
Method in brief: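 Ten-point dosing (0.39–200 uM, 0.5% DMSO) of HepG2 for 72 hr, with taxol as the cytoskeletal positive control. The cells were formaldehyde-fixed and then stained with alpha-tubulin/Cy5 and Hoechst. Imaging at 20x used a −2 um Z offset for tubulin.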

[4] = APR_HepG2_P-H2AX_24hr: Apredica 24-hour HepG2 Assay for H2AX Phosphorylation (AID 2282920); settings: high-content imaging, actives raise or lower the signal
Method in brief: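 HCS fluorescence imaging of phospho-H2A.x immunostain (with Hoechst 33342 nuclear counterstain) in HepG2 after 24 hr compound exposure; 10 concentrations, 0.39–200 uM, duplicate wells, 0.5% v/v DMSO. Gain or loss of signal fitted relative to DMSO baseline.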

[5] = APR_HepG2_StressKinase_72hr: Apredica 72-hour HepG2 Assay for Stress Kinase (AID 2282921); settings: HepG2 stress kinase (phospho-c-Jun) imaging, actives raise or lower the signal
Method in brief: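 After a 72 h compound treatment spanning 0.39 to 200 uM, formaldehyde-fixed cells are labelled for phosphorylated c-Jun and nuclei, imaged by automated fluorescence microscopy, and activity is fitted in both directions relative to DMSO controls.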

[6] = APR_HepG2_StressKinase_24hr: Apredica 24-hour HepG2 Assay for Stress Kinase (AID 2282922); settings: HepG2 stress kinase (phospho-c-Jun) imaging, actives raise or lower the signal
Method in brief: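 After 24 hr compound treatment (up to 200 uM, final DMSO 0.5% v/v), HepG2 cells are fixed and multiplex-labeled; phospho-c-Jun intensity is captured by high-content fluorescence imaging and analyzed relative to DMSO.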

[7] = APR_HepG2_p53Act_72hr: Apredica 72-hour HepG2 Assay for p53 Activation (AID 2282923); settings: high-content imaging, actives raise or lower the signal;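 note: average cellular p53 protein immunofluorescence intensity in HepG2 cells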
Method in brief: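 Imaging-based endpoint: after 72 hr compound exposure (up to 200 uM, 0.5% DMSO), fixed and permeabilized monolayers were labelled with anti-p53 antibody and imaged; signal change in either direction was fitted relative to DMSO controls.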

[8] = APR_HepG2_MitoMass_72hr: Apredica 72-hour HepG2 Assay for Mitochondrial Mass (AID 2282924); settings: high-content imaging, actives raise or lower the signal;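 note: MitoTracker Red CMXRos stain intensity per cell imaged as mitochondrial mass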
Method in brief: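 Steps: treat HepG2 72 hr (0.39–200 uM, duplicate wells); load MitoTracker Red CMXRos, 250 nM, 30 min; fix with 3.7% formaldehyde, permeabilise with 0.5% Triton X-100; capture images, nuclei via Hoechst 33342; fit bidirectionally against DMSO.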

[9] = APR_HepG2_NuclearSize_72hr: Apredica 72-hour HepG2 Assay for Nuclear Size (AID 2282925); settings: high-content imaging, actives raise or lower the signal
Method in brief: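 Compounds (0.39–200 uM, final DMSO 0.5%) were applied to HepG2 for 72 hr. Cells were then formaldehyde-fixed, permeabilized and labelled with Hoechst 33342. Nuclear diameter was quantified from six images per well.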

[10] = ATG_CRE_CIS: Attagene CIS-FACTORIAL HepG2 Assay for human cAMP Responsive Element (CRE) binding protein 3 (AID 2282926); settings: HepG2 CRE cis-reporter, Attagene multiplexed mRNA; actives raise or lower the signal
Method in brief: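 Readout: fluorescently labelled reporter transcripts resolved by capillary electrophoresis after RT-PCR, taken 24 h post-dosing in transfected HepG2. Endogenous transcription factor activity drives each cis-element reporter; gain or loss of signal fitted relative to DMSO control.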

[11] = target: CCAAT/enhancer-binding protein beta (Homo sapiens) (UniProt P17676); test: ATG_C_EBP_CIS: Attagene CIS-FACTORIAL HepG2 Assay for human CCAAT/Enhancer Binding Protein (C/EBP) beta (AID 2282927); settings: HepG2 Attagene cis-factorial transcription factor reporter; actives raise or lower the signal
Sequence of CCAAT/enhancer-binding protein beta (Homo sapiens) (P17676 whole entry, looked up, the tested form may be a part): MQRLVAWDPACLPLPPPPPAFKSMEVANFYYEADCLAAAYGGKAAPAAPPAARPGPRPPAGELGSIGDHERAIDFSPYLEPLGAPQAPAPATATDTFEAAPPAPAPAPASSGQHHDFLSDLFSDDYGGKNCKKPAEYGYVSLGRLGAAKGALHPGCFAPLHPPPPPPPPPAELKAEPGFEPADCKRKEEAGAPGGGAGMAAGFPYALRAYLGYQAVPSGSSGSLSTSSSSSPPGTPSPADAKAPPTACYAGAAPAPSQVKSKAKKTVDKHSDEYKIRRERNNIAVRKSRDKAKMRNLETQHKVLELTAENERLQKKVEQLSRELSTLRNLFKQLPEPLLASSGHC
Method in brief: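 Chemical-treated HepG2 cells (24 h) bearing cis-regulated reporter constructs were processed for total RNA, then reverse transcription, PCR amplification, fluorescent primer extension and fragment analysis; gain- and loss-of-signal were fitted against DMSO.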

[12] = ATG_CMV_CIS: Attagene CIS-FACTORIAL HepG2 Assay for human CMV (Internal Marker) (AID 2282928); settings: HepG2 CMV promoter reporter, transcription factor profiling; actives raise or lower the signal;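 note: endpoint acts as a background internal control marker rather than a target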
Method in brief: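 Readout: fluorescent reporter cDNA fragments separated by capillary electrophoresis after RT-PCR and HpaI cut. Cells: HepG2 carrying transfected cis-promoter reporter constructs, dosed 24 h. Endpoint serves as background internal-marker control, fit bidirectionally versus DMSO.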

[13] = ATG_DR4_LXR_CIS: Attagene CIS-FACTORIAL HepG2 Assay for human Liver X Receptor (LXR), DR4 submotif (AID 2282929); settings: HepG2 Attagene DR4 cis-reporter, mRNA transcription; actives raise or lower the signal
Method in brief: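 HepG2 cells transiently transfected with cis-promoter-driven multiplexed reporter units (DR4 element) were dosed for 24 h. Reporter mRNA was quantified by RT-PCR, fluorescent primer extension, HpaI digestion and capillary electrophoresis; bidirectional fitting versus DMSO baseline.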

[14] = target: Aryl hydrocarbon receptor (Homo sapiens) (UniProt P35869); test: ATG_Ahr_CIS: Attagene CIS-FACTORIAL HepG2 Assay for human Aryl Hydrocarbon Receptor (Ahr) (AID 2282930); settings: HepG2 AhR cis-factorial reporter transcription; actives raise or lower the signal
Sequence of Aryl hydrocarbon receptor (Homo sapiens) (P35869 whole entry, looked up): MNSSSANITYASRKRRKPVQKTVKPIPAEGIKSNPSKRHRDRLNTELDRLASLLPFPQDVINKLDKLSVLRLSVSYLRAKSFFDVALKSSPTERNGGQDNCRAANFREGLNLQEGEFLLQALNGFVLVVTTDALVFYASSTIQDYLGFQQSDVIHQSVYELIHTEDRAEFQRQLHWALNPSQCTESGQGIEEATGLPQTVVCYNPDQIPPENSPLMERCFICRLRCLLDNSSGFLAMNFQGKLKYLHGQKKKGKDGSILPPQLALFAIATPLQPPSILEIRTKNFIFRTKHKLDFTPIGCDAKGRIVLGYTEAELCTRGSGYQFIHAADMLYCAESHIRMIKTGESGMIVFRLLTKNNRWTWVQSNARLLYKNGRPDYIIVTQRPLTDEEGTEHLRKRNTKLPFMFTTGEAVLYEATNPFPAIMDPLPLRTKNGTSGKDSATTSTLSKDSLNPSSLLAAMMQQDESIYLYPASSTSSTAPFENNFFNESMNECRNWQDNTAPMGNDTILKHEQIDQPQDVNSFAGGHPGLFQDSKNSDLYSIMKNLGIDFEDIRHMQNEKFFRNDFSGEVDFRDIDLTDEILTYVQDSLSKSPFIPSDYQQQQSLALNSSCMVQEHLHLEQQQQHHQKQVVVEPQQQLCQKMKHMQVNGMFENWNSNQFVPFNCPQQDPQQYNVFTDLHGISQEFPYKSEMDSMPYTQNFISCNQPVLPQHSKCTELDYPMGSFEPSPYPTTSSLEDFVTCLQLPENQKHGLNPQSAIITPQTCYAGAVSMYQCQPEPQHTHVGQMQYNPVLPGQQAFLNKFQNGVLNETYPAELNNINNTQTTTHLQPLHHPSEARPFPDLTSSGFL
Method in brief: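 Following 24 h of chemical dosing, transfected HepG2 liver cells with cis-driven reporter units were lysed for RNA; reporter mRNA was quantified via RT-PCR and capillary electrophoresis, and responses fitted bidirectionally from DMSO.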

[15] = ATG_AP_1_CIS: Attagene CIS-FACTORIAL HepG2 Assay for human Activator Protein 1 (AP-1) (AID 2282931); settings: HepG2 Attagene cis-factorial AP-1 reporter mRNA; actives raise or lower the signal
Method in brief: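 HepG2 cells transiently transfected with cis-element-driven multiplex reporter units; 24 h compound exposure. Reporter mRNA quantified by RT-PCR, FAM-labelled fragments resolved by capillary electrophoresis; bidirectional fit versus DMSO baseline.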

[16] = ATG_AP_2_CIS: Attagene CIS-FACTORIAL HepG2 Assay for human Activator Protein 2 (AP-2) (AID 2282932); settings: HepG2 AP-2 cis-reporter, Attagene transcription factor profiling; actives raise or lower the signal
Method in brief: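 Cells (HepG2) transfected with promoter-driven reporter constructs, treated 24 h. Total RNA reverse-transcribed, reporter cDNA PCR-amplified, FAM-labelled by primer extension, digested, resolved by capillary electrophoresis. Activity fitted both directions versus DMSO.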

[17] = ATG_BRE_CIS: Attagene CIS-FACTORIAL HepG2 Assay for human Bone Morphogenetic Protein (BMP) Response Element (BRE) (AID 2282933); settings: HepG2 BMP response element reporter, Attagene transcription factor profiling; actives raise or lower the signal
Method in brief: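 Transient MRTU transfection of human HepG2 liver cells; 24 h compound treatment; total RNA isolated, reverse-transcribed, PCR-amplified, 6-FAM labelled, HpaI-cut, capillary electrophoresis. DMSO = negative control/baseline, bidirectional fit.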

[18] = target: Retinoic acid receptor alpha (Homo sapiens) (UniProt P10276); test: ATG_DR5_RAR_CIS: Attagene CIS-FACTORIAL HepG2 Assay for human Retinoic Acid Receptor Alpha (RARE), DR5 submotif (AID 2282934); settings: HepG2 Attagene cis-factorial RARE DR5 reporter, mRNA; actives raise or lower the signal;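 for AC50: reporter responds to endogenous RAR alpha beta and gamma in HepG2 not RARA alone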
Sequence of Retinoic acid receptor alpha (Homo sapiens) (P10276 whole entry, looked up): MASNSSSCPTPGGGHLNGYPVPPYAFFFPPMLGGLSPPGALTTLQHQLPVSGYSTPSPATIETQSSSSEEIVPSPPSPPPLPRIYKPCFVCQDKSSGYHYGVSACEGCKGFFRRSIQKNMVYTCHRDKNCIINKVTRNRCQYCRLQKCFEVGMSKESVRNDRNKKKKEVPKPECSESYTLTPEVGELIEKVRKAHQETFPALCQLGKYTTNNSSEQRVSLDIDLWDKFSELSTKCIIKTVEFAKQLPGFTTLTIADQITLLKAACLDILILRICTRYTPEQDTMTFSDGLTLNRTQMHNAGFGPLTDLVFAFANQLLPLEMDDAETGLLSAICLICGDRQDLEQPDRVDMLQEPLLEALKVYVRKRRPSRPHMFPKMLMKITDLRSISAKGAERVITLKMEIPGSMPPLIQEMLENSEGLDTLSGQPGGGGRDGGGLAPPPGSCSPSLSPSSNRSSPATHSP
Method in brief: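 Transfected HepG2 reporter cells are exposed to chemicals for 24 h. Then RNA is extracted and the DR5 element reporter transcript is measured by RT-PCR and capillary electrophoresis, with bidirectional curve fitting relative to DMSO.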

[19] = target: Transcription factor E2F1 (Homo sapiens) (UniProt Q01094); test: ATG_E2F_CIS: Attagene CIS-FACTORIAL HepG2 Assay for human E2F Transcription Factor 1 (AID 2282935); settings: HepG2 Attagene cis-reporter, E2F reporter RNA transcripts; actives raise or lower the signal
Sequence of Transcription factor E2F1 (Homo sapiens) (Q01094 whole entry, looked up): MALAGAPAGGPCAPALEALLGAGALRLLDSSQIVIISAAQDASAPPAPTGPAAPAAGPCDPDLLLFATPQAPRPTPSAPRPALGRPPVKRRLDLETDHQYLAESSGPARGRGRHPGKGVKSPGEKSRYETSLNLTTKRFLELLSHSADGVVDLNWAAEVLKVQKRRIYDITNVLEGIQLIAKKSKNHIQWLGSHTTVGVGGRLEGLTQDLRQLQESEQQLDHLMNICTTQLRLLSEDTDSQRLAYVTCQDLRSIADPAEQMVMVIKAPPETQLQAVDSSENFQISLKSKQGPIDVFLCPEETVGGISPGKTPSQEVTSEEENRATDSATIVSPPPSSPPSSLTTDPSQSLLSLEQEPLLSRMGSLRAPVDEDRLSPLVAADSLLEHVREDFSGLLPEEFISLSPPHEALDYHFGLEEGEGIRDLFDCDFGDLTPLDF
Method in brief: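 First, HepG2 cells were transfected with reporter transcription units. Next, they were dosed for 24 h. Then RNA was isolated, converted to cDNA, PCR-amplified, FAM-labeled, HpaI-digested and analyzed by capillary electrophoresis.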

Measured: AC50

NC(=O)c1nc(-c2cccc(-c3cc(F)ccc3OCC(F)(F)C(F)(F)F)c2)n[nH]1
active: [5] 93.4 µM | [9] 100 µM | [10] 27.7 µM | [12] 12.1 µM | [13] 44.4 µM | [15] 24 µM | [17] 19.8 µM | [19] 16.8 µM
inactive: all other assays above

Cc1ccc2oc(CN(Cc3ccccc3)C(=O)Nc3c(F)cc(F)cc3F)c(-c3ccc(Cl)cc3)c2c1
not listed: [1] | [13]
inactive: all other assays above

O=C(OCCCCCCOC(=O)c1ccccc1)c1ccccc1
not listed: [13]
inactive: all other assays above

O=c1c(-c2ccc(O)cc2)coc2cc(O)cc(O)c12
active: [7] 72.9 µM | [10] 27.5 µM and 50.6 µM | [11] 36.5 µM [middle of 4 runs] | [12] 19.1 µM [middle of 4 runs] | [14] 34.3 µM | [16] 29.8 µM and 52.6 µM | [18] 62.3 µM
inactive: [2] | [3] | [4] | [5] | [6] | [8] | [9] | [10] | [14] | [15] | [16] | [17] | [18] | [19]

CCCCCCCCOc1ccc(C(=O)c2ccccc2)c(O)c1
active: [14] 59.1 µM
not listed: [1] | [13]
inactive: all other assays above

Oc1ccc2ccccc2c1
active: [13] 100 µM | [14] 870 nM and 1.98 µM
inactive: all other assays above

COc1ccc2cc(S(=O)(=O)N[C@H](CC(=O)N[C@H](Cc3ccc(CN4[C@H](C)CCC[C@@H]4C)cc3)C(=O)N(C)C(C)C)c3ccc4c(c3)OCO4)ccc2c1
inactive: [1] | [3] | [6] | [9] | [11] | [12] | [13] | [16] | [18]
active: [2] 11.1 µM | [4] 21.8 µM | [5] 13.6 µM | [7] 10.7 µM | [8] 45 µM | [10] 15.4 µM | [14] 14.7 µM | [15] 11 µM | [17] 11 µM | [19] 11 µM

CN(C)c1ccc(C(=C2C=CC(=[N+](C)C)C=C2)c2ccc(N(C)C)cc2)cc1
active: [2] 4.11 µM | [3] 12.4 µM | [4] 4.3 µM | [5] 40 µM | [6] 6.59 µM | [7] 19.9 µM | [8] 0.0403 µM | [11] 4.56 µM | [13] 2.86 µM | [15] 2.23 µM | [18] 2.58 µM
inactive: [9] | [10] | [12] | [14] | [16] | [17] | [19]

O=c1[nH]sc2ccccc12
active: [1] 107 µM | [2] 9.46 µM | [4] 5.7 µM | [5] 50.4 µM | [7] 48.5 µM | [8] 13.6 µM | [10] 45.4 µM
not listed: [13]
inactive: all other assays above

Clc1cc(Cl)c2c(c1)N=C1CCCCCN1C2
not listed: [1] | [13]
inactive: all other assays above

Cc1oc2c(NC(=O)c3c(Cl)cccc3Cl)cccc2c1C(C)(C)O
active: [12] 6.16 µM | [14] 4.28 µM | [15] 38 µM | [17] 152 µM | [18] 3.06 µM
not listed: [1] | [13]
inactive: all other assays above

CCO[Si](CCCNC(N)=O)(OCC)OCC
not listed: [1] | [13]
inactive: all other assays above

CCN(CC)C(=O)c1cc(S(=O)(=O)Cc2ccccc2)c(N2CCC(c3ccccc3)CC2)cc1N(CC)CCN(C)C
active: [2] 1.12 µM | [3] 7.7 µM | [4] 1.93 µM
not listed: [1]
inactive: all other assays above

Oc1ccccc1
not listed: [13]
inactive: all other assays above
